# The supplement of paper PMC3545927
# Some of the results follow. The true hit rate is not given.
# Target: furin, P09958
# Assay: furin cleavage Z-score vs untreated control; higher = more cleavage, active = 3.5 or more, inactive = 1 or less, 8 variable residues between constant flanks
# How it was run: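 Purified furin cleaved 8-mer peptides that were fused to a cDNA oligonucleotide and held on magnetic beads by their N-terminus. Each 0.01 ml reaction used a 1:10 enzyme:substrate ratio in 50 mM HEPES pH 7.5 with CaCl2 and NaCl and ran 7.5, 15 or 30 min. Released DNA was adapter-tagged by PCR and sequenced, and read counts gave abundance. The cleavage Z-score came from log counts against furin-free reactions, lowess-adjusted and scaled by median absolute deviation.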
# Sequence of furin, P09958 (P09958 whole entry): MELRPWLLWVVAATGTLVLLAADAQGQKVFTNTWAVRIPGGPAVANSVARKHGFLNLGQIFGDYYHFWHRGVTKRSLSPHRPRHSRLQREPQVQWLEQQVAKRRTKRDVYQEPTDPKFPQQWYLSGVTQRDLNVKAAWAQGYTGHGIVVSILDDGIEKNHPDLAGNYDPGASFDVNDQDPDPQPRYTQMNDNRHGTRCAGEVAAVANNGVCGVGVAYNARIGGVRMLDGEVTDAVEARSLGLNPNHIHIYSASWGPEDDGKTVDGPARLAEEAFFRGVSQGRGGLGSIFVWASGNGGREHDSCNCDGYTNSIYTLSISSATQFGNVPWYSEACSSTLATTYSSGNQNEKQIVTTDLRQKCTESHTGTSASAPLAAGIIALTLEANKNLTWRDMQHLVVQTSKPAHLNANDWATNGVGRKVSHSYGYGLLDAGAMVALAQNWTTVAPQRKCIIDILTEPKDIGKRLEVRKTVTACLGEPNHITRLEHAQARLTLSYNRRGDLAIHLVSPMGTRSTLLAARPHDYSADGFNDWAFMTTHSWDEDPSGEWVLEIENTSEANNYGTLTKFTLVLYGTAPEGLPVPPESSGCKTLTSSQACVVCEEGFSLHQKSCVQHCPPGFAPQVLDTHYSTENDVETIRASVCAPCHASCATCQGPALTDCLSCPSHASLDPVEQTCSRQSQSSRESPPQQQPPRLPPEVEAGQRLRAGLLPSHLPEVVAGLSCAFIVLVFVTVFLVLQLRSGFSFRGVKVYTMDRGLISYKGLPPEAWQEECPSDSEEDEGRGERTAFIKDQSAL
Sequence,furin cleavage Z-score (7.5 min),furin cleavage Z-score (15 min),furin cleavage Z-score (30 min)
CAVCGAPPCVAGNASASA [HC442],1.21,0.519 (inactive),0.314 (inactive)
CAEVVTKTWVAGNASASA [HC151],-0.0944 (inactive),0.88 (inactive),-0.37 (inactive)
CAEVAASCGGAGNASASA [HC567],-0.691 (inactive),-0.994 (inactive),-0.368 (inactive)
CAHRFAPPCKAGNASASA [HC1226],-2.1 (inactive),-0.755 (inactive),0.739 (inactive)
CARAKRSSKMAGNASASA [FS-3181],5.7 (active),7.55 (active),8.74 (active)
CARAKRSVHFAGNASASA [FS-2640],-0.56 (inactive),-0.574 (inactive),1.29
CARAKKGLGMAGNASASA [FS-2128],1.05,0.216 (inactive),0.932 (inactive)
CATTPCSGMWAGNASASA [HC1906],0.488 (inactive),0.804 (inactive),-1.44 (inactive)
CAHPVTKYIMAGNASASA [HC980],-1.79 (inactive),0.202 (inactive),-0.88 (inactive)
CAKAEREKRKAGNASASA [FS-807],0.64 (inactive),0.758 (inactive),1.86
CAPAQRTKRKAGNASASA [FS-836],10.3 (active),11.5 (active),9.82 (active)
CAPRPISYLKAGNASASA [HC738],0.812 (inactive),1.42,0.555 (inactive)
CAAFRRGVTKAGNASASA [FS-1876],-0.242 (inactive),-0.144 (inactive),-1.52 (inactive)
CAPTARPKRKAGNASASA [FS-913],4.97 (active),4.54 (active),4.32 (active)
CAPAKRPKRKAGNASASA [FS-1470],11.2 (active),12 (active),9.89 (active)
CAFAPPCKPLAGNASASA [HC1227],-0.328 (inactive),-1.28 (inactive),-1.52 (inactive)
CAMIAGAHWGAGNASASA [HC334],-0.899 (inactive),-0.615 (inactive),-0.232 (inactive)
CAHFKRTRRSAGNASASA [FS-1532],10.4 (active),10.2 (active),8.6 (active)
CAALVRTRRCAGNASASA [FS-214],5.77 (active),6.03 (active),5.43 (active)
CAALVVGVVCAGNASASA [HC1106],-0.352 (inactive),-0.584 (inactive),-0.588 (inactive)
CAVTRRKGRCAGNASASA [FS-1294],3.46,5.29 (active),5.86 (active)
CAALLRTRRSAGNASASA [FS-972],8.62 (active),7.98 (active),4.19 (active)

Sequence,furin cleavage Z-score (7.5 min),furin cleavage Z-score (15 min),furin cleavage Z-score (30 min)
CAALVMAQLLAGNASASA [HC326],0.829 (inactive),0.666 (inactive),-0.00652 (inactive)
CAVTRHADVIAGNASASA [HC727],-0.38 (inactive),1,-0.771 (inactive)
CARTGRACECAGNASASA [FS-2464],-0.465 (inactive),0.257 (inactive),0.474 (inactive)
CATALNCNDSAGNASASA [HC373],-0.291 (inactive),1.13,-0.956 (inactive)
CADPNIRTGVAGNASASA [HC798],-0.151 (inactive),0.395 (inactive),0.163 (inactive)
CATTPCKGSWAGNASASA [HC71],1.27,0.748 (inactive),0.0767 (inactive)
CAMEECSQHNAGNASASA [HC1781],1.41,1.49,0.115 (inactive)
CATTPCSGGWAGNASASA [HC1916],-1.1 (inactive),-1.09 (inactive),-1.17 (inactive)
CARLCRKRRCAGNASASA [FS-1478],5.9 (active),6.48 (active),7.28 (active)
CAMPKKTRRSAGNASASA [FS-1140],9.94 (active),11.9 (active),9.14 (active)
CARLASCRPLAGNASASA [HC388],-0.427 (inactive),-1.06 (inactive),-2.04 (inactive)
CARKKKRQSLAGNASASA [FS-2153],0.376 (inactive),0.239 (inactive),0.449 (inactive)
CAPLKRSMSLAGNASASA [FS-2875],2.28,0.41 (inactive),0.484 (inactive)
CAGITGDNTTAGNASASA [HC1340],0.448 (inactive),-1.88 (inactive),-0.26 (inactive)
CARAGRSKRTAGNASASA [FS-486],10.8 (active),9.36 (active),7.48 (active)
CAWISSECTTAGNASASA [HC1142],-0.663 (inactive),-0.247 (inactive),0.84 (inactive)
CARAGRSKGTAGNASASA [FU10],1.67,1.52,0.0134 (inactive)
CARAGRACEGAGNASASA [FS-2882],0.299 (inactive),-0.431 (inactive),0.946 (inactive)
CARAGRSAPLAGNASASA [FS-2883],2.27,5.01 (active),3.82 (active)
CARAGRSGKEAGNASASA [FS-1990],0.457 (inactive),0.0281 (inactive),-1.58 (inactive)
CARIKRRKSLAGNASASA [FS-2953],2.28,3.44,5 (active)
CARIKRGNTTAGNASASA [FS-2952],4.9 (active),5.56 (active),4.43 (active)
